# Assay results reported in PubChem BioAssay (NCI).
# Compounds without any hit were thinned out: in the full panel of roughly 79,000, 15% have a hit. A number with no mark means an inactive call. Calls of active or inactive are those of the source. Rule as the data show it: active = growth inhibition above about 70%; inactive = the rest.
# Test: NCI Yeast Anticancer Drug Screen. Data for the mlh1 rad18 strain (AID 175)
# Settings: S. cerevisiae mlh1 rad18 strain growth inhibition, hits give high values
# Experimental: Growth inhibition of yeast strains with defined genetic alterations is measured as a screen for potential anti-cancer activity. Selected strains with alterations in DNA damage repair or cell cycle control were exposed to compounds and growth inhibition was measured relative to vehicle treated controls. The strain used in this assay is mlh1 rad18
# [1] = at 5.0 µM (retest, dose inferred, filed as 0.5)
# [2] = at 50.0 µM (retest, dose inferred, filed as 5.0)
Structure (SMILES),growth inhibition [1],growth inhibition [2],growth inhibition (at 50.0 µM)
CN(C)CC1CCCc2ccccc2C1=O (stereo not given),13%,66%,70.2% (active)
C=C(C)[C@@H]1CCc2c(O)c(O)c(=O)cc(C)c2C1,57%,96% (active),92.2% (active)
NC(N)=NCCCS(=O)(=O)Nc1ccc(Nc2c3ccccc3nc3cc([N+](=O)[O-])ccc23)cc1,-8%,83% (active),
CN[C@@H]1C[C@H]2O[C@@](C)([C@@H]1OC)n1c3ccccc3c3c4c(c5c6ccccc6n2c5c31)C(=O)N[C@@H]4O,2%,31%,25.7%
CCCCC1=NNC(=O)C1,53%,69%,-34.6%
CC(=O)Oc1ccc(N2C(=O)C3c4[nH]c5ccccc5c4C4CCC(C(C)(C)C)CC4C3C2=O)cc1 (stereo not given),98% (active),98% (active),98% (active)
O=C(N/N=C\c1c(Cl)cccc1Cl)N/N=C/c1c(Cl)cccc1Cl,38%,88% (active),55.9%
CCC(c1ccc(O)cc1)C(CC)c1ccc(OCCN)cc1 (stereo not given),12%,87% (active),14.6%
Cc1ccc(I)cc1N=C=S,35%,50%,63.1%
CC[C@@]1(OC(=O)CN(C)C)C(=O)OCc2c1cc1n(c2=O)Cc2cc3c(N)cccc3nc2-1,27%,27%,73.5% (active)
O=C1c2ccccc2C(=O)c2cc(S(=O)(=O)Nc3ccccc3)ccc21,77% (active),75% (active),97.7% (active)
O=C(CNS(=O)(=O)Cc1ccccc1)NNc1ccccc1,71% (active),90% (active),40.1%
Cc1ccc2c(ccc(/C=C/c3ccc(O)c4ncccc34)[n+]2C)c1,58%,91% (active),
O=S1(=O)c2ccccc2N=C(c2ccccc2Cl)CC1c1ccc(F)cc1 (stereo not given),-26%,81% (active),72.5% (active)
